Screening results (PubChem)
aSyn 5UTR act: Activators via SNCA 5'UTR binding, MLPCN. alpha-synuclein 5'UTR reporter, activators screen. activity score, % (tested at 7.5 µM), hits read low. 7.1% of 300,000 active. AID 1814, 2009; in the data active = activity score below about -60%
* marks the source's active call; other numbers are inactive results. Only a sample is shown.

SMILES | aSyn 5UTR act
COCc1nc2oc3ccccc3c(=O)c2cc1C(=O)OC | -89*
O=C(Nc1ccc2c(c1)OCO2)c1cccc(F)c1 | -183*
COc1ccc(CC(=O)Nc2ccc(-c3cn4ccc(C)cc4n3)cc2)cc1 | -110*
C/C(=N/NC(=O)c1cccs1)c1cccs1 | -82*
Nc1cccc2c1C(=O)N(CCOc1ccc(F)cc1)C2=O | -118*
O=C(Cc1ccccc1[N+](=O)[O-])NCc1ccc(Cl)cc1Cl | -142*
Cc1c(OCC(F)(F)F)ccnc1CS(=O)c1nc2ccccc2[nH]1 (stereo not given) | -99*
CN(C)c1ccc(-n2cc3c(=O)n(C)c(=O)n(C)c3c2)cc1 | -198*
CCC(C)n1ncn(-c2ccc(N3CCN(c4ccc(O)cc4)CC3)cc2)c1=O (stereo not given) | 73
COc1cc2c(cc1NC(=O)CN1CCN(S(=O)(=O)c3ccccc3F)CC1)oc1ccccc12 | -91*
COC(=O)[C@H](Cc1ccccc1)NC(=O)c1cc(COc2c(F)cccc2F)on1 | -85*
CCn1c(C)nc2cc(C(=O)NNC(=S)Nc3ccc(F)cc3)ccc21 | -126*
O=[N+]([O-])c1cccc(-c2csc(N/N=C/c3cccc(O)c3)n2)c1 | -216*
COc1ccc(/C=N/Nc2nnc(-c3ncc[nH]3)c3ccccc23)cc1 | -203*
COc1cccc(Nc2nnc(SCc3nc4ccccc4s3)s2)c1 | -208*
COc1ccc(NC(=O)c2cc(F)c(F)cc2Cl)cc1Cl | -93*
CCn1cc(Br)c(C(=O)Nc2cccc(SC)c2)n1 | -141*
CC(=O)c1ccc(NC(=O)c2cccc(S(=O)(=O)N3CCN(C)CC3)c2)cc1 | -112*
Clc1cccc(/C=N/Nc2nc(Cl)nc3ccccc23)c1 | -172*
COc1ccc(NC(=O)/C=C/c2ccccc2)cn1 | -116*
CCOc1ccc(N=NC2C(=O)N(C(N)=S)N=C2C)cc1 (stereo not given) | -142*
Cc1csc(SCC(=O)c2c(N)n(C)c(=O)n(C)c2=O)n1 | -118*
CCOC(=O)CSC1=NC(=O)/C(=C/c2ccc(Br)cc2)S1 | -62*
O=C(Nc1nnc(C2CC2)o1)c1ccc(S(=O)(=O)N2CCCc3ccccc32)cc1 | 63
C/C(=N\NC(=O)c1ccc(Cl)cc1)c1ccccn1 | -63*
SMILES | aSyn 5UTR act
C[C@H]1C=CC(=O)O[C@H]1c1ccccc1 | -142*
CCOc1ccc(N)c(SSc2cc(OCC)ccc2N)c1 | -121*
O=C(CSc1nnc(NC(=O)c2ccc(F)cc2)s1)NC1CC1 | -79*
COc1cccc(NC(=S)NCc2cccs2)c1 | -72*
O=C(NC(=S)Nc1cccc2cccnc12)c1cccs1 | -63*
Cc1ccc(/C=N/NC(=O)c2cccs2)o1 | -65*
Cc1cccc(C(=O)OCC(=O)c2ccc3c(c2)OCO3)c1O | -153*
O=C(Nc1cccc(C(F)(F)F)c1)c1cnc2n(c1=O)CCS2 | -108*
COc1cc(OC)cc(-c2nc(-c3ccccc3)no2)c1 | -140*
CC(/C=N/NC(=O)c1sc(N)nc1C)=C\c1ccccc1 | -116*
COc1cccc(C(=O)Oc2ccccc2/C=C\C(=O)c2cc3ccccc3o2)c1 | -192*
O=C(O)c1cccc(COc2ccccc2Cl)c1 | 103
CC(C)Oc1ccc(C(=O)Nc2ncn[nH]2)cc1 | -65*
Cc1ccc(C(=O)N2c3ccccc3CC2C)o1 (stereo not given) | -92*
CCCCCCCCCn1c2c(c(=N)c3c1CCC3)CCC2 | 86
Cc1cc(=O)[nH]c(N=N/C(=N/Nc2ccc(O)cc2)c2ccccc2)n1 | -100*
Cc1cc2nc(-c3ccc(SCC(=O)NC(C)C)nc3)[nH]c2cc1C | -134*
O=C1NCCN/C1=C\C(=O)c1ccc(F)cc1 | -81*
Cc1ccc(S(=O)(=O)N2CCCC(C(=O)Nc3ccc(NC(=O)c4ccccn4)cc3)C2)cc1 (stereo not given) | -74*
Cc1ccc(CNc2ccc3c(c2)OCO3)cc1 | -131*
CC(C)(C)c1nnc(NC(=O)Nc2ccc(Cl)cc2)s1 | -114*
CCOC(=O)C(=CN=C(N)Nc1nc2ccccc2o1)C(=O)OCC | -119*
CN(C)Cc1ccccc1Sc1ccc2c(c1)CCCC2 | 104
CC(=O)N=C(N)Sc1nc2ccccc2[nH]1 | -135*
O=C(Nc1ccc2c(c1)CCCN2C(=O)c1ccco1)c1cc([N+](=O)[O-])ccc1Cl | -94*
SMILES | aSyn 5UTR act
Cc1ccc(C(=O)N/N=C/c2cn(Cc3ccccc3)c3ccccc23)cn1 | 64
COc1ccc(-c2cc3nc(C)n(N)c(=O)c3s2)cc1 | 115
Cc1ccc(Cl)c(OCC(=O)Nc2sc(C)c(C)c2C#N)c1 | -68*
O=c1c2c3c(sc2nc2n1CCCCC2)CCCC3 | -124*
O=S(=O)(c1ccc2c(c1)C(=NO)c1cc(S(=O)(=O)N3CCCCC3)ccc1-2)N1CCCCC1 | 96
Cc1ccc(C(=O)O/N=C(\N)c2ccccn2)c(C)c1 | 106
Cc1ccc(C(=O)N2CCc3ccccc32)o1 | -94*
COc1ccc(NC(=S)Nc2ccc(N)c([N+](=O)[O-])c2)cc1 | -145*
Cc1ccc(C(=O)c2nc3c(n2O)CCCC3)cc1 | -86*
CN(C)c1cccc(/C=C(\C#N)c2ccccc2)c1 | -155*
c1ccc(COc2ccc(OCCCCN3CCCCC3)cc2)cc1 | -82*
O=C(NCc1ccccc1)c1ccc(-c2ccccc2F)o1 | -155*
CCCCC(=O)Nc1ccc(C(=O)Nc2ccc(OC)cc2[N+](=O)[O-])cc1 | 61
CC(=O)c1cccc(NC(=O)NC2CCCCCCC2)c1 | -70*
Fc1c(F)c(C(F)(F)F)c(F)c(F)c1N/N=C\c1cccs1 | -73*
N#C/C(=C\Nc1ccccc1O)c1nc2ccccc2o1 | -112*
CSc1nc(-c2ccccc2)nc(NC(C)=O)c1C(C)=O | -62*
COc1cccc2c1C(=O)c1c(O)c3c(c(O)c1C2=O)C[C@@](O)(C(=O)CO)C[C@@H]3O[C@H]1C[C@H](N)[C@@H](O)[C@H](C)O1 | 109
O=C(Nc1ccc2ccccc2c1)c1cccnc1 | -161*
N#CC1=C(SCC(=O)Nc2ccccc2)NC(=O)CC1c1ccc(O)cc1 (stereo not given) | -128*
Cc1nn(C)cc1/C=C/C(=O)c1ccc(O)cc1 | -229*
c1ccc(OCc2cc(-c3ccccc3)no2)cc1 | -169*
COc1cccc(-c2nc(-c3ccc(NC(=O)c4cccnc4)cc3)no2)c1 | -106*
COc1cc(/C=N/NC(=O)c2ccncc2)ccc1OCc1cnc(Cl)s1 | -153*
CCc1cc2c(=O)c(-c3nc4ccccc4n3C)c(COCC(=O)O)oc2cc1O | -81*
SMILES | aSyn 5UTR act
CCCC(=O)Nc1ccc(-c2nc3cc(C)ccc3o2)cc1 | -149*
Brc1ccc(-c2noc(CCc3ccccc3)n2)o1 | -119*
CCc1ccccc1NC(=O)CN(C)C(=O)Cn1ncc(Cl)c(Cl)c1=O | -63*
O=C(Nc1cccc(Cl)c1)ON=C1c2ccccc2-c2ccccc21 | -66*
COc1ccc(CCc2nnc(CCC(=O)NCc3cc(C(C)C)no3)o2)cc1 | -99*
O=C(CCCC(=O)N1CCN(c2ccccc2F)CC1)c1ccccc1 | -76*
CN(C)S(=O)(=O)c1ccc(C(=O)Nc2ccc3ncccc3c2)cc1 | -86*
O=C(c1ccc(Cl)cc1)c1cc([N+](=O)[O-])ccc1N1CCOCC1 | 118
CCSc1ccc(-c2cccc([N+](=O)[O-])c2)nn1 | -89*
O=C(N/N=C/c1ccc(Br)cc1)c1ccc(Br)o1 | -207*
COc1cccc(C2=CC(c3cc(OC)ccc3OC)n3nnnc3N2)c1 (stereo not given) | -165*
O=S(=O)(Nc1cccc(-c2ccc(N3CCCCCC3)nn2)c1)c1ccc(F)cc1 | -146*
O=C(Nc1ccc(OCc2ccccc2)cc1)c1cccs1 | -158*
Cc1c(OCc2ccccc2)cccc1OCc1ccccc1 | -71*
CCC(=O)Oc1oc(-c2ccccc2)nc1C=Nc1ccccc1OC | -63*
CC1(C)CC(=O)c2c(O)cc(OCc3ccc([N+](=O)[O-])cc3)cc2O1 | -150*
O=C(Nc1ccc(F)cc1)Nc1ccc(Cl)cn1 | -121*
